Laboratory results reported in PubChem BioAssay AID2238 (Southern Research Specialized Biocontainment Screening …, 2010).
Activity calls are given as the source filed them. No rule for the calls is given here.

assay: West Nile virus CPE inhibition, SAR follow-up, cell-based, synthesized analogs (AID 2238); conditions: West Nile virus CPE inhibition in cells; max CPE inhibition: measured here: maximum CPE inhibition observed, at 40 µM, stronger effect = higher value unless noted; series mostly up to 40 µM; CPE inhibition: at the top concentration

Row | Structure (SMILES) | max CPE inhibition | CPE inhibition
1 | O=C(Nc1nc(-c2ccccc2)cs1)c1ccccc1Cl | 0.47% [measured here: maximum CPE inhibition observed, at 0.16 µM, stronger effect = higher value] | 0.31% (inactive)
2 | CC1CC(C)CN(CCCNC(=O)c2cc3c(s2)-c2ccccc2OC3)C1 (configuration not stated) | 41.1% [measured here: maximum CPE inhibition observed, at 20 µM, stronger effect = higher value] | –
3 | O=C(CSc1nc2ccccc2c(=O)n1-c1ccc(Cl)cc1)Nc1ccc2c(c1)CCC2 | 45.5% [measured here: maximum CPE inhibition observed, at 20 µM, stronger effect = higher value] | –
4 | CC1CCN(CCCNC(=O)c2cc3c(s2)-c2ccccc2OC3)CC1 | 73.1% [measured here: maximum CPE inhibition observed, at 20 µM, stronger effect = higher value] | –
5 | Oc1ccccc1C(Nc1nccs1)c1ccc2cccnc2c1O (configuration not stated) | 8.25% [measured here: maximum CPE inhibition observed, at 5 µM, stronger effect = higher value] | 7.7% (inactive)
6 | CCN(CC)CCCNC(=S)N1CCN(c2nc(-c3ccccc3)cs2)CC1 | 76% [measured here: maximum CPE inhibition observed, at 20 µM, stronger effect = higher value] | –
7 | CC1CCCC(C)N1CCCNC(=O)c1cc2c(s1)-c1ccccc1OC2 (configuration not stated) | 77% [measured here: maximum CPE inhibition observed, at 10 µM, stronger effect = higher value] | –
8 | COc1cccc(C(NC(=O)c2ccccc2)c2ccc3cccnc3c2O)c1 (configuration not stated) | 5.83% [measured here: maximum CPE inhibition observed, at 5 µM, stronger effect = higher value] | -0.16% (inactive)
9 | Cc1cccc2c1-c1sc(C(=O)NCCCN3CCC(C)CC3)cc1CO2 | 30.6% [measured here: maximum CPE inhibition observed, at 10 µM, stronger effect = higher value] | –
10 | O=C(CSc1nc2ccccc2c(=O)n1-c1ccc(Cl)c(Cl)c1)Nc1ccc2c(c1)CCC2 | 63.1% | –
11 | CC1CCCN(CCCNC(=O)c2cc3c(s2)-c2ccccc2OC3)C1 (configuration not stated) | 71.4% [measured here: maximum CPE inhibition observed, at 10 µM, stronger effect = higher value] | –
12 | CCCN(C(=O)c1ccccc1Cl)c1nc(-c2ccc(OC)cc2)cs1 | 0.77% | 0.77% (inactive)
13 | O=C(CSc1nc2ccccc2c(=O)n1-c1ccc(F)cc1F)Nc1ccc2c(c1)CCC2 | 64.8% [measured here: maximum CPE inhibition observed, at 80 µM, stronger effect = higher value] | –
14 | CCCN1CCN(CCCNC(=O)c2cc3c(s2)-c2c(C)cccc2OC3)CC1 | 42.7% [measured here: maximum CPE inhibition observed, at 10 µM, stronger effect = higher value] | –
15 | COc1ccc(-c2csc(N(CCCN(C)C)C(=O)c3ccccc3C)n2)cc1 | 60.8% [measured here: maximum CPE inhibition observed, at 80 µM, stronger effect = higher value] | –
16 | Brc1ccc2c(c1)CN1CCCC1=N2 | 54.9% | –
17 | O=C(Nc1nc(-c2ccc(Cl)cc2)cs1)c1cccc(Cl)c1 | 0.85% | 0.85% (inactive)
18 | O=C(CSc1nc2ccccc2c(=O)n1-c1ccc(F)cc1)Nc1ccc2c(c1)CCC2 | 65.2% | –
19 | CN(C)CCCN1c2ccc([N+](=O)[O-])cc2CCc2cc([N+](=O)[O-])ccc21 | 80.3% [measured here: maximum CPE inhibition observed, at 20 µM, stronger effect = higher value] | –
20 | COc1ccc(-c2csc(N(CCCN(C)C)C(=O)c3ccccc3Cl)n2)cc1 | 69.5% | –
21 | CCCCN(C(=O)c1ccccc1Cl)c1nc(-c2ccc(OC)cc2)cs1 | 1.9% | 1.9% (inactive)
22 | Nc1ccc2nc3n(c(=O)c2c1)CCC3 | 1.56% | 1.56% (inactive)
23 | CCOC(=O)C1(Cc2ccccc2C(F)(F)F)CCN(C2CCN(C(C)C)CC2)CC1 | 59.8% | –
24 | CCOC(=O)C1(Cc2ccccc2C(F)(F)F)CCN(C2CCN(C(C)=O)CC2)CC1 | 1.58% [measured here: maximum CPE inhibition observed, at 20 µM, stronger effect = higher value] | 0.62% [at 80 µM] (inactive)
